Some of the results follow. Records with an inconclusive call do not appear. Calls of active or inactive are those of the source.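 The calls were made as follows, unless noted: active = thallium entry rate above the same plate's blocked-transporter control wells by more than 3 SD; inconclusive = the two repeat wells disagree; inactive = the rest.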
Legend:
[1] = target: Solute carrier family 12 member 5 (Homo sapiens) (UniProt Q9H2X9); experiment: retest of KCC2 transport modulators without sodium – cell-based, HEK293 KCC2, thallium flux, secondary assay, confirmation (AID 1713;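 active = thallium flux slope above the same plate's solvent-only control mean plus 3 SD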); conditions: FluoZin2 fluorescence, at 10 µM, stronger effect = higher value
Chain of Solute carrier family 12 member 5 (Homo sapiens) (Q9H2X9 whole entry, looked up): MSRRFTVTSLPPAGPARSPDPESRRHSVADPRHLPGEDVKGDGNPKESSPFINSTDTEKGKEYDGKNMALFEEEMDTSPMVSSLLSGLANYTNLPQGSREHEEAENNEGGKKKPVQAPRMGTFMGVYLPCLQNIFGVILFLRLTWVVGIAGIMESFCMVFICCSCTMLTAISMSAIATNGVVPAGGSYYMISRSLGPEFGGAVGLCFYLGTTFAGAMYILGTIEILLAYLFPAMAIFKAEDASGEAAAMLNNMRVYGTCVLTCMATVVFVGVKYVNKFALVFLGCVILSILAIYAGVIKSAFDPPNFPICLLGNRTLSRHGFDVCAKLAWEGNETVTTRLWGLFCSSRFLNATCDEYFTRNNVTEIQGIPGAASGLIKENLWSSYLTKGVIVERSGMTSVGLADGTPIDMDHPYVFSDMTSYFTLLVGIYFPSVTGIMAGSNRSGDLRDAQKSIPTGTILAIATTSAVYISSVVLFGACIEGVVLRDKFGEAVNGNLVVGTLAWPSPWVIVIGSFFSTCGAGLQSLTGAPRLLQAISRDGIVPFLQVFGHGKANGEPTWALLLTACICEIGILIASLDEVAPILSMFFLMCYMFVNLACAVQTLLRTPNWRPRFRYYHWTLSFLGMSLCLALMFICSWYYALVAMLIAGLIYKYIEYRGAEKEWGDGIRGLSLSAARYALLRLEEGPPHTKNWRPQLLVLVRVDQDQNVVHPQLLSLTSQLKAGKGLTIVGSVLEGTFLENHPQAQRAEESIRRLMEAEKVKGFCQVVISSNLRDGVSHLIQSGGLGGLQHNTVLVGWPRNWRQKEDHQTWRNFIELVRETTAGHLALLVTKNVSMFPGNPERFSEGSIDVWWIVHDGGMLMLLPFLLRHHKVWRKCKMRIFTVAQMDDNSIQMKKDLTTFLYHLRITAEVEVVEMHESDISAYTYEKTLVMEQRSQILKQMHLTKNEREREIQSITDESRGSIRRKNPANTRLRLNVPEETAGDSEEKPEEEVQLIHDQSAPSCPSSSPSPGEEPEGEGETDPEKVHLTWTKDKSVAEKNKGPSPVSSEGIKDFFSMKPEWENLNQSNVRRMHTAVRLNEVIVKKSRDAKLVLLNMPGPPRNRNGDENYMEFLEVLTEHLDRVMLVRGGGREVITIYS

PubChem AID 1714 = conditions: HEK293-KCC2 + bumetanide/ouabain, thallium flux FluoZin2; at 10 µM; stronger effect = higher value
[2] = target: Solute carrier family 12 member 5 (Homo sapiens) (UniProt Q9H2X9); experiment: retest of KCC2 transport modulation, ouabain-free – cell-based, HEK293 KCC2, thallium flux, FluoZin2, secondary assay 2, confirmation (AID 1715;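 active = thallium flux slope more than 3 SD above or below the plate's solvent-only control mean, mostly below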;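 also: raw slope with 0.1% DMSO as baseline and bumetanide as block control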); conditions: HEK293-KCC2, thallium flux FluoZin2 fluorescence; at 10 µM; actives lie on both sides; F/F0 rise rate, 10–20 s post-thallium
[3] = compound effects on native HEK Tl+ uptake – HEK cells, counterscreen 1, counter-screen for KCC2 modulator project, confirmation (AID 1716;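 active = thallium flux rate significantly above the same plate's solvent-only control wells, beyond their mean plus 3 SD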); conditions: HEK293 parental cells, thallium flux FluoZin2, ouabain; at 10 µM; baseline-ratio fluorescence slope, 10–20 s after thallium
[4] = target: Solute carrier family 12 member 5 (Homo sapiens) (UniProt Q9H2X9); experiment: modulation of KCC2 thallium flux in HEK cells – cell-based, ouabain, retest, confirmation (AID 1717;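 active = thallium flux slope beyond 3 SD from same-plate DMSO control mean in most replicates, usually higher, sometimes lower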;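 also: slope of initial-normalized fluorescence between seconds 10 and 20 after thallium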); conditions: HEK293-KCC2, thallium flux FluoZin2 fluorescence, at 10 µM, bidirectional: low = inhibitor, high = activator
[5] = native HEK Tl+ uptake effects, second counter-screen – HEK cells, counterscreen 2, counter-screen for KCC2 modulator project, confirmation (AID 1718;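 active = thallium flux slope above the same plate's solvent-control mean plus 3 SD in both duplicate wells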;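 also: run without ouabain in cells lacking the KCC2 cotransporter; slope of fluorescence scaled to its starting value between 10 and 20 s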); conditions: HEK293 parental, thallium flux FluoZin-2 fluorescence slope; at 10 µM
[6] = inhibitors of TNFa-induced NFkB p65 translocation, primary screen, imaging, HUVEC, MLSMR starter and 10KST1 sets (AID 438;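 active = inhibition above 20% together with a positive visual image hit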;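 also: compound added about 3h40 before a 20 min TNFalpha stimulation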;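 as to inhibition: signal is the nuclear over cytoplasmic p65 intensity ratio per well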); conditions: HUVEC TNFa-induced p65 nuclear translocation; cell count: measured here: nuclei count (cytotoxicity indicator), at 2.08 µM; inhibition: at 2 µM, stronger effect = higher value, 0% TNFa-plus-vehicle, 100% no-TNFa wells
[7] = reduction of polyQ htt aggregates in cells – imaging, exon1htt(103Q)mCFP cells, high-content imaging, primary screen (AID 483;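 active = visual image review flags a hit and inhibition of aggregation exceeds 20%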;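 also: compound exposure lasted 3 days before fixation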;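 as to nuclei count: percent of the per-plate median nuclei count of sample wells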); conditions: exon1htt(103Q)mCFP cell line, aggregate imaging, at 2 µM; inhibition of aggregation: stronger effect = higher value; nuclei count: measured here: cell count, toxicity
[8] = endothelial E-selectin expression blockers – imaging, HUVEC, immunofluorescence, MLSMR starter and 10KST1 sets, primary screen (AID 487;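 active = visually confirmed hit in the image check and inhibition above 20%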;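 as to inhibition: signal is fraction of cell area covered by stained E-selectin grains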;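 as to nuclei count: 100% = median nuclei count of all wells on the same plate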); conditions: HUVEC TNFalpha-induced E-selectin immunofluorescence imaging, at 2 µM; inhibition: stronger effect = higher value; nuclei count: measured here: cell number, toxicity
[9] = Primary imaging screen for DUSP6 inhibitors that restore phospho-Erk in transfected HeLa cells, chemical complementation (AID 609;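 active = compounds giving at least 50% inhibition in the cell-based MKP-3 phosphatase rescue imaging test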;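 as to inhibition: phospho-Erk level distribution per well compared with pooled transfected vehicle control wells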); conditions: HeLa MKP-3 transfected, phospho-Erk imaging KS statistic, at 10 µM, cells stimulated with TPA for 15 min
[10] = target: Dual specificity protein phosphatase 6 (Homo sapiens) (UniProt Q16828); experiment: as above; conditions: HeLa MKP-3 transfected, phospho-Erk imaging KS statistic; at 10 µM; stronger effect = higher value; cells stimulated with TPA for 15 min
Chain of Dual specificity protein phosphatase 6 (Homo sapiens) (Q16828 whole entry, looked up): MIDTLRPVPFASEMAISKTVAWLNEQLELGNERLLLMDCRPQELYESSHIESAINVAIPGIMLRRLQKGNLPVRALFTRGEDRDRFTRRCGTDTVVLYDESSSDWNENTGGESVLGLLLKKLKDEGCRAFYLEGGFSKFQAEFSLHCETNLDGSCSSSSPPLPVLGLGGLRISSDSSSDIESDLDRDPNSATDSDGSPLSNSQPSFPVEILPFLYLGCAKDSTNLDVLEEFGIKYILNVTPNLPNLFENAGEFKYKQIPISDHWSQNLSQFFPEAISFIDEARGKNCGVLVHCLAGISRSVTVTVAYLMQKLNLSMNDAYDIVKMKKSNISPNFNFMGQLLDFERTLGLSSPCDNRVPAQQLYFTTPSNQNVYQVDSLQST

[11] = target: Voltage-gated potassium channel subunit beta-2 (Rattus norvegicus) (UniProt P62483); experiment: inhibitors of rat Kvbeta2 reductase activity – biochemical, NADPH fluorescence, primary screen (AID 622;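 active = fluorescence slope higher than the sample average by over 3 SD, cut at about -0.22 in these data, passing the limit was not always enough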;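 also: slope of raw intensity against log time taken from 70 to 1610 s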); conditions: recombinant KvBeta, 4-cyanobenzaldehyde reduction, at 10 µM, stronger effect = higher value
Chain of Voltage-gated potassium channel subunit beta-2 (Rattus norvegicus) (P62483 whole entry, looked up): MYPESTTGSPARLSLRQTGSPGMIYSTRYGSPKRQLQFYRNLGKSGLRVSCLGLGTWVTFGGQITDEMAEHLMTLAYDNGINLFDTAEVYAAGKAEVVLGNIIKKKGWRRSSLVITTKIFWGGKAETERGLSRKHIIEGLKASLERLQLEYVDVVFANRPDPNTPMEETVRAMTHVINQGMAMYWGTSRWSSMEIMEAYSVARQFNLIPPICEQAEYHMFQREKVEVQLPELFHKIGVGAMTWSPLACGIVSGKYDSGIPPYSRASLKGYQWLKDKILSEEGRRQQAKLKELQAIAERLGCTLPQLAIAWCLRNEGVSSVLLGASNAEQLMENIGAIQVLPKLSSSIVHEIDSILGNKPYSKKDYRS

[12] = target: Voltage-gated potassium channel subunit beta-2 (Rattus norvegicus) (UniProt P62483); experiment: enhancers of rat Kvbeta2 NADPH turnover – biochemical, NADPH fluorescence, primary screen (AID 623;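 active = NADPH fluorescence slope more negative than the mean of all samples by about 3 SD, 99.7% confidence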;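 also: fluorescence intensity change per second fitted from 20 to 320 s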); conditions: Recombinant KvBeta, NADPH fluorescence decrease slope, 10 min; at 10 µM; stronger effect = lower value
[13] = target: Muscarinic acetylcholine receptor M4 (Homo sapiens) (UniProt P08173); experiment: M4-linked GIRK flux change, two-sided – cell-based, HEK293 M4/GIRK, thallium flux, BTC-AM, M4 allosteric agonist project, primary screen (AID 625;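 active = fluorescence slope after compound addition differing from the mean of all tested samples at 99.7% confidence, mostly higher but some lower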;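 also: thallium influx through GIRK channels coupled to M4 in HEK293 cells with BTC-AM dye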); conditions: at 10 µM, actives lie on both sides
Chain of Muscarinic acetylcholine receptor M4 (Homo sapiens) (P08173 whole entry, looked up): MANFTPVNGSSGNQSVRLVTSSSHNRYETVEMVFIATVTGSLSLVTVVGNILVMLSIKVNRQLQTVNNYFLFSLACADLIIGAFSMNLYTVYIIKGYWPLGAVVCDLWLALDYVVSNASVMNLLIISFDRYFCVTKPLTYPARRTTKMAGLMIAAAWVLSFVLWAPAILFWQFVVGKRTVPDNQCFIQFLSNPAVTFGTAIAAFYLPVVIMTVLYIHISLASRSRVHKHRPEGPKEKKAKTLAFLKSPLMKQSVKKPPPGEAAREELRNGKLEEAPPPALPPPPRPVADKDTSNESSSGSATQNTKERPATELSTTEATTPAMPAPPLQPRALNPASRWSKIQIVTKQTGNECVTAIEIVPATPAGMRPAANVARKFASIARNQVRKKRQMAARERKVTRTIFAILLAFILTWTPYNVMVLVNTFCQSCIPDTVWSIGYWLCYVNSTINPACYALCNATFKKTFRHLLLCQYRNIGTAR

[14] = inhibitors of larval lipid processing in zebrafish, primary screen, whole organism, PED6 fluorescence, gall bladder and intestine (AID 686;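 active = a full or partial loss of lipid-probe fluorescence in the fish gall bladder, intestine or both, judged by eye; inactive = no fluorescence loss, or compound toxic to the fish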;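 also: larvae 5 to 7 days old with five fish per well; signal comes from phospholipase A2 cleavage of quenched PED6 carried via bile; overnight exposure to compound and PED6 before scoring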); conditions: Zebrafish larvae PED6 lipid processing, fluorescence scoring; screened at 20 µM (by protocol)
[15] = loss of swimming-algae plug formation – whole organism, Chlamydomonas reinhardtii, WT vs cilia-less mutant, absorbance, 96-well, primary screen (AID 463189;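 active = inhibition at or above 50% relative to wild type and mutant plate controls; inactive = inhibition below 50%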;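 also: 0% = wild type cc124 cells in DMSO and 100% = ciliumless bld1 mutant cells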); conditions: Chlamydomonas reinhardtii gravitaxis, OD600 absorbance, 2 days; at 10 µM; stronger effect = higher value
[16] = blockers of RIG-like receptor reporter activation – cell-based, Sendai virus stimulus, luciferase, 10K MLSCN set, TLR/RLR signaling modifier project, primary screen (AID 602276;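 active = inhibition at or above 50% at 10 µM; inactive = inhibition below 50%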;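 also: firefly luciferase from ISG56 promoter only with Renilla not read in this screen; 0% = Sendai virus plus DMSO and 100% = medium plus DMSO without virus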); conditions: HEK293 RL24 IRF3 luciferase reporter, at 10 µM, stronger effect = higher value
[17] = TLR3 IRF3 reporter activation blockers – cell-based, poly I:C stimulus, luciferase, 10K MLSCN set, primary screen (AID 602277;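 active = inhibition of the reporter signal at or above 50%; inactive = inhibition below 50%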); conditions: HEK293-TLR3 RL24 IRF3 luciferase reporter, at 10 µM, stronger effect = higher value

O=c1oc2ccccc2cc1-c1cn(-c2ccccc2)c(=S)[nH]1
active: normalized thallium flux (PubChem AID 1714) 0.0198 | thallium flux rate (normalised fluorescence) [3] 0.0191 | raw Tl+ flux slope (below DMSO = inhibition, above = activation) [4] 0.0289 | thallium flux slope [5] 0.0141
inactive: normalised thallium flux (F/F0 slope) [1] 0.00633 | normalized thallium flux [2] 0.0319

CCCOC(=O)CC1C(=O)NCCN1Cc1ccc(F)cc1 (centres undefined)
inactive: normalised thallium flux (F/F0 slope) [1] 0.00813 | normalized thallium flux (PubChem AID 1714) 0.00582 | normalized thallium flux [2] 0.0278 | thallium flux rate (normalised fluorescence) [3] 0.0066 | raw Tl+ flux slope (below DMSO = inhibition, above = activation) [4] 0.019 | thallium flux slope [5] 0.00872

CCOc1ccc(NC(=O)CN(C)CC(=O)Nc2cccc(Cl)c2C)cc1OCC
inactive: normalised thallium flux (F/F0 slope) [1] 0.00801 | normalized thallium flux (PubChem AID 1714) 0.00595 | normalized thallium flux [2] 0.0338 | thallium flux rate (normalised fluorescence) [3] 0.00749 | raw Tl+ flux slope (below DMSO = inhibition, above = activation) [4] 0.0213 | thallium flux slope [5] 0.0107

COc1ccc(Oc2c(Cl)cnn(-c3ccccc3)c2=O)cc1
inactive: normalised thallium flux (F/F0 slope) [1] 0.00949 | normalized thallium flux (PubChem AID 1714) 0.0065 | normalized thallium flux [2] 0.0314 | thallium flux rate (normalised fluorescence) [3] 0.00741 | thallium flux slope [5] 0.00996
active: raw Tl+ flux slope (below DMSO = inhibition, above = activation) [4] 0.0166

COc1ccc(NC(=O)c2ccccc2[N+](=O)[O-])cc1OC
inactive: normalised thallium flux (F/F0 slope) [1] 0.00704 | normalized thallium flux (PubChem AID 1714) 0.00505 | normalized thallium flux [2] 0.0299 | thallium flux rate (normalised fluorescence) [3] 0.00749 | raw Tl+ flux slope (below DMSO = inhibition, above = activation) [4] 0.0198 | thallium flux slope [5] 0.0109

O=[N+]([O-])c1ccccc1/C=N/n1c(COc2ccccc2)n[nH]c1=S
active: normalized thallium flux (PubChem AID 1714) 0.0786 | thallium flux rate (normalised fluorescence) [3] 0.0168 | thallium flux slope [5] 0.0116
inactive: normalised thallium flux (F/F0 slope) [1] 0.00593 | normalized thallium flux [2] 0.0297

COc1ccc(C2/C=C\CN(S(=O)(=O)c3cccs3)CC(=O)N2Cc2ccc(F)cc2)cc1 (centres undefined)
inactive: normalised thallium flux (F/F0 slope) [1] 0.00741 | normalized thallium flux (PubChem AID 1714) 0.00428 | normalized thallium flux [2] 0.0313 | thallium flux rate (normalised fluorescence) [3] 0.00682 | thallium flux slope [5] 0.00998

Cc1cs/c(=N\N=C\c2ccc(O)cc2)n1Cc1ccco1
active: normalized thallium flux [2] 0.0253
inactive: normalised thallium flux (F/F0 slope) [1] 0.00586 | normalized thallium flux (PubChem AID 1714) 0.00375 | thallium flux rate (normalised fluorescence) [3] 0.00654 | raw Tl+ flux slope (below DMSO = inhibition, above = activation) [4] 0.0162 | thallium flux slope [5] 0.0101

O=S(=O)(c1ccc(F)cc1)N1CCN(C(=S)NCc2ccco2)CC1
inactive: normalised thallium flux (F/F0 slope) [1] 0.0076 | normalized thallium flux (PubChem AID 1714) 0.0054 | normalized thallium flux [2] 0.0354 | thallium flux rate (normalised fluorescence) [3] 0.00396 | raw Tl+ flux slope (below DMSO = inhibition, above = activation) [4] 0.0185 | thallium flux slope [5] 0.0111

O=C(CSc1nnc(-c2cccs2)n1Cc1ccccc1)N1CCc2ccccc2C1
active: normalized thallium flux (PubChem AID 1714) 0.00334 | normalized thallium flux [2] 0.0237 | thallium flux rate (normalised fluorescence) [3] 0.00608 | raw Tl+ flux slope (below DMSO = inhibition, above = activation) [4] 0.0136 | thallium flux slope [5] 0.00891
inactive: normalised thallium flux (F/F0 slope) [1] 0.00645

O=C(NNC(=S)NC(=O)c1cn(-c2ccccc2)nc1-c1ccccc1)c1ccncc1
active: normalized thallium flux (PubChem AID 1714) 0.0138 | thallium flux rate (normalised fluorescence) [3] 0.0141 | thallium flux slope [5] 0.0155
inactive: normalised thallium flux (F/F0 slope) [1] 0.00764 | normalized thallium flux [2] 0.0344

CCc1cc(-c2n[nH]c(=S)n2CC(C)C)cs1
active: normalised thallium flux (F/F0 slope) [1] 0.0137 | normalized thallium flux (PubChem AID 1714) 0.0351 | thallium flux rate (normalised fluorescence) [3] 0.0146 | raw Tl+ flux slope (below DMSO = inhibition, above = activation) [4] 0.0381 | thallium flux slope [5] 0.0129
inactive: normalized thallium flux [2] 0.0359

COc1ccc(-c2cn(-c3ccc(OC)cc3)c(=S)[nH]2)cc1
inactive: normalised thallium flux (F/F0 slope) [1] 0.00623 | normalized thallium flux [2] 0.0299
active: normalized thallium flux (PubChem AID 1714) 0.0216 | thallium flux rate (normalised fluorescence) [3] 0.0163 | thallium flux slope [5] 0.0135

CCNCc1cc2cc(C)ccc2[nH]c1=O
inactive: inhibition [6] -5.2% | inhibition of aggregation [7] 1.8% | inhibition [8] -107% | inhibition [10] 2.71% | fluorescence slope [11] -0.515 | NADPH fluorescence slope [12] -4.8e-05 | fluorescence slope [13] 0.00569 | outcome [14] | normalised thallium flux (F/F0 slope) [1] 0.00875 | normalized thallium flux (PubChem AID 1714) 0.00485 | normalized thallium flux [2] 0.034 | thallium flux rate (normalised fluorescence) [3] 0.00817 | raw Tl+ flux slope (below DMSO = inhibition, above = activation) [4] 0.0185 | thallium flux slope [5] 0.0111 | inhibition [15] 9.6% | inhibition [16] 3.24% | inhibition [17] 16.9%
-1.49: z-score ([9]; measured here: nuclear c-Myc green intensity z-score)
118%: nuclei count [7]
132%: nuclei count [8]
596: cell count [6]
-1.38: z-score ([9]; measured here: nuclear pErk red intensity z-score, stronger effect = higher value)
0.581: z-score ([9]; measured here: cell density z-score)

CC(=O)NNC(=O)c1csc(Cc2c(Cl)sc3ccc(Cl)cc23)n1
active: normalized thallium flux (PubChem AID 1714) 0.0419 | thallium flux rate (normalised fluorescence) [3] 0.0146 | thallium flux slope [5] 0.0112
inactive: normalised thallium flux (F/F0 slope) [1] 0.00965 | normalized thallium flux [2] 0.0308

O=C(N/N=C/c1coc2ccccc2c1=O)c1cc2ccccc2o1
inactive: normalised thallium flux (F/F0 slope) [1] 0.0123 | normalized thallium flux [2] 0.0374 | thallium flux slope [5] 0.0106
active: normalized thallium flux (PubChem AID 1714) 0.0194 | thallium flux rate (normalised fluorescence) [3] 0.0141 | raw Tl+ flux slope (below DMSO = inhibition, above = activation) [4] 0.0271

Cc1ccc(OCC(=O)NNC(=S)NCc2ccccc2)cc1
inactive: normalised thallium flux (F/F0 slope) [1] 0.00584 | normalized thallium flux [2] 0.0307 | raw Tl+ flux slope (below DMSO = inhibition, above = activation) [4] 0.0206
active: normalized thallium flux (PubChem AID 1714) 0.0196 | thallium flux rate (normalised fluorescence) [3] 0.0156 | thallium flux slope [5] 0.0162

COc1cccc(NC(=S)NC(=O)c2c(Cl)c(C)nn2C)c1
active: normalised thallium flux (F/F0 slope) [1] 0.0264 | normalized thallium flux (PubChem AID 1714) 0.063 | thallium flux rate (normalised fluorescence) [3] 0.0727 | raw Tl+ flux slope (below DMSO = inhibition, above = activation) [4] 0.066 | thallium flux slope [5] 0.0309

Cc1cc(C(=O)NNC(=S)Nc2ccccc2C)cs1
active: normalized thallium flux (PubChem AID 1714) 0.0117
inactive: normalised thallium flux (F/F0 slope) [1] 0.00983 | normalized thallium flux [2] 0.0323 | raw Tl+ flux slope (below DMSO = inhibition, above = activation) [4] 0.0239 | thallium flux slope [5] 0.0109
